Test [1] in a line: NCI Yeast Anticancer Drug Screen. Data for the rad50 strain (AID 155).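 Note: 0% = growth of vehicle-only cultures of the same strain.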 The conditions noted are these: S. cerevisiae rad50 strain growth inhibition, stronger effect = higher value. An outline of the steps: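 Cells are treated with compound, grown, and their growth is then scored against vehicle-only cultures of the same repair-deficient yeast strain.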
A short description of test [2]: NCI Yeast Anticancer Drug Screen. Data for the mec2-1 strain (AID 157). The conditions noted are these: S. cerevisiae mec2-1 strain, stronger effect = higher value. The method, boiled down: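 Mutant yeast (mec2-1) grown with compound; growth inhibition relative to vehicle control reported.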
The nature of test [3]: NCI Yeast Anticancer Drug Screen. Data for the sgs1 mgt1 strain (AID 161).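 Note: 0% = growth of cultures given vehicle only.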 The conditions noted are these: S. cerevisiae sgs1 mgt1 strain, stronger effect = higher value. The method, boiled down: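 Growth of a repair-deficient yeast mutant was monitored after compound treatment and expressed as inhibition relative to vehicle-treated cultures.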
Test [4] is described as follows: NCI Yeast Anticancer Drug Screen. Data for the cln2 rad14 strain (AID 165).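 Note: 0% = growth equal to vehicle treated cultures.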 The conditions noted are these: S. cerevisiae cln2 rad14 strain, stronger effect = higher value. The method, boiled down: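 Readout is yeast growth inhibition versus vehicle-treated controls, using a strain with cln2 and rad14 alterations exposed to compound.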
Test [5] is described as follows: NCI Yeast Anticancer Drug Screen. Data for the bub3 strain (AID 167). The conditions noted are these: S. cerevisiae bub3 mutant strain, stronger effect = higher value. An outline of the steps:
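Part of a panel of yeast mutants defective in DNA damage repair or cell cycle regulation. Each strain is grown with compound, and inhibition is calculated relative to solvent-treated cultures.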

Test [6] can be described thus: NCI Yeast Anticancer Drug Screen. Data for the mlh1 rad18 strain (AID 175). Conditions: S. cerevisiae mlh1 rad18 strain growth inhibition, stronger effect = higher value. The method, boiled down:
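Genetically defined yeast (DNA repair-deficient) exposed to compounds; growth inhibition determined relative to vehicle.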

Where [7] appears, read: at 5.0 µM (retest, dose inferred, filed as 0.5).
Where [8] appears, read: at 50.0 µM (retest, dose inferred, filed as 5.0).

Results on 10 compounds are retold here after PubChem BioAssay (NCI).

Each structure is given as a SMILES string. Compounds without any hit were thinned out: in the full panel of roughly 79,000, 15% have a hit. Unmarked numbers belong to inactive results. Calls of active or inactive are those of the source. Cut-off read from the data, not from the text of the source: active = growth inhibition above about 70%; inactive = the rest.

For the compound `CCCCCCCCCCCCCCCC[N+](C)(C)C(C)c1ccccc1` (stereo not given), the growth inhibition in test [1] (setting [7]) was 98% (active); in test [1] (setting [8]) it was 98% (active); in test [1] (at 50.0 µM), 90.5% (active); in test [2] (setting [7]) it was 98% (active); in test [2] (setting [8]), 99% (active); in test [2] (at 50.0 µM) it was 90.7% (active). Further, the growth inhibition in test [3] (setting [7]) was 99% (active); in test [3] (setting [8]), 99% (active); in test [3] (at 50.0 µM) it was 90.5% (active); in test [4] (setting [7]), 99% (active); in test [4] (setting [8]) it was 99% (active); in test [4] (at 50.0 µM), 86% (active). The growth inhibition in test [5] (setting [7]) was 98% (active); in test [5] (setting [8]), 98% (active); in test [5] (at 50.0 µM) it was 92.6% (active); in test [6] (setting [7]) it was 98% (active); in test [6] (setting [8]) it was 97% (active); in test [6] (at 50.0 µM) it was 91.8% (active).
In the case of `Cc1ccc2c(C3Cc4ccccc4N3C(=O)/C=C\C(=O)O)c(C)[nH]c2c1` (stereo not given), the growth inhibition in test [1] (setting [7]) was 23%; in test [1] (setting [8]), 85% (active); in test [1] (at 50.0 µM), 87.5% (active); in test [2] (setting [7]), 24%; in test [2] (setting [8]), 91% (active); in test [2] (at 50.0 µM) it was 88.7% (active). Also, the growth inhibition in test [3] (setting [7]) was 37%; in test [3] (setting [8]), 89% (active); in test [3] (at 50.0 µM), 92.7% (active); in test [4] (setting [7]) it was 27%; in test [4] (setting [8]), 82% (active); in test [4] (at 50.0 µM) it was 90.1% (active). Besides, the growth inhibition in test [5] (setting [7]) is 35%; in test [5] (setting [8]), 90% (active); in test [5] (at 50.0 µM) it was 90.6% (active); in test [6] (setting [7]), 39%; in test [6] (setting [8]), 95% (active); in test [6] (at 50.0 µM) it was 89.1% (active).
As to `CCCCCC(C)[P+](c1ccccc1)(c1ccccc1)c1ccccc1` (stereo not given), the growth inhibition is 54% in test [1] (setting [7]); 98% (active) in test [1] (setting [8]); 90.8% (active) in test [1] (at 50.0 µM); 48% in test [2] (setting [7]); 99% (active) in test [2] (setting [8]); 90.9% (active) in test [2] (at 50.0 µM). The growth inhibition in test [3] (setting [7]) was 71% (active); in test [3] (setting [8]), 99% (active); in test [3] (at 50.0 µM), 90% (active); in test [4] (setting [7]), 61%; in test [4] (setting [8]) it was 98% (active); in test [4] (at 50.0 µM), 90.1% (active). Also, the growth inhibition is 69% in test [5] (setting [7]); 99% (active) in test [5] (setting [8]); 91% (active) in test [5] (at 50.0 µM); 45% in test [6] (setting [7]); 98% (active) in test [6] (setting [8]); 88.5% (active) in test [6] (at 50.0 µM).
In the case of `O=C(CNc1ccc([N+](=O)[O-])cc1)Nn1c(-c2ccccc2)nc2ccccc2c1=O`, the growth inhibition was 18% in test [1] (setting [7]); 23% in test [1] (setting [8]); 82.1% (active) in test [1] (at 50.0 µM); 3% in test [2] (setting [7]); 26% in test [2] (setting [8]); 70.5% (active) in test [2] (at 50.0 µM). The growth inhibition in test [3] (setting [7]) was 6%; in test [3] (setting [8]) it was 25%; in test [3] (at 50.0 µM), 72.7% (active); in test [4] (setting [7]), 11%; in test [4] (setting [8]), 19%; in test [4] (at 50.0 µM), 38.8%. Also, the growth inhibition is 4% in test [5] (setting [7]); 54% in test [5] (setting [8]); 91.8% (active) in test [5] (at 50.0 µM); 2% in test [6] (setting [7]); 28% in test [6] (setting [8]); 85.4% (active) in test [6] (at 50.0 µM).
In the case of `COc1cc(NCCCCCNC2CCCCC2)c2ncccc2c1`, the growth inhibition in test [1] (setting [7]) was 2%; in test [1] (setting [8]), 64%; in test [1] (at 50.0 µM) it was 83.2% (active); in test [2] (setting [7]), -4%; in test [2] (setting [8]) it was 17%; in test [2] (at 50.0 µM), 46.5%. Further, the growth inhibition in test [3] (setting [7]) was 21%; in test [3] (setting [8]), 63%; in test [3] (at 50.0 µM), 74.1% (active); in test [4] (setting [7]), 7%; in test [4] (setting [8]), 32%; in test [4] (at 50.0 µM), 19.9%. Besides, the growth inhibition in test [5] (setting [7]) is 14%; in test [5] (setting [8]) it was 57%; in test [5] (at 50.0 µM) it was 83.6% (active); in test [6] (setting [7]), -18%; in test [6] (setting [8]), 27%; in test [6] (at 50.0 µM), 74.2% (active).
Consider `CC1CCC(SC2CC(=O)CCC2=O)CC1` (stereo not given), for which the growth inhibition in test [1] (setting [7]) is 19%; in test [1] (setting [8]) it was 98% (active); in test [1] (at 50.0 µM) it was 99% (active); in test [2] (setting [7]), 19%; in test [2] (setting [8]), 99% (active); in test [2] (at 50.0 µM) it was 99.2% (active). Besides, the growth inhibition is 21% in test [3] (setting [7]); 99% (active) in test [3] (setting [8]); 92% (active) in test [3] (at 50.0 µM); 6% in test [4] (setting [7]); 99% (active) in test [4] (setting [8]); 98.2% (active) in test [4] (at 50.0 µM). In addition, the growth inhibition in test [5] (setting [7]) was 24%; in test [5] (setting [8]), 98% (active); in test [5] (at 50.0 µM) it was 98.7% (active); in test [6] (setting [7]), -1%; in test [6] (setting [8]), 98% (active); in test [6] (at 50.0 µM), 98.6% (active).
`O=c1ccc2nc3ccccc3sc-2c1`: the growth inhibition is -13% in test [1] (setting [7]); 98% (active) in test [1] (setting [8]); 95.4% (active) in test [1] (at 50.0 µM); 22% in test [2] (setting [7]); 98% (active) in test [2] (setting [8]); 8.1% in test [2] (at 50.0 µM). For the same compound, the growth inhibition in test [3] (setting [7]) was 5%; in test [3] (setting [8]), 98% (active); in test [3] (at 50.0 µM), 76.8% (active); in test [4] (setting [7]), -6%; in test [4] (setting [8]) it was 98% (active); in test [4] (at 50.0 µM), 49.8%. For the same compound, the growth inhibition is 7% in test [5] (setting [7]); 98% (active) in test [5] (setting [8]); 92.1% (active) in test [5] (at 50.0 µM); 4% in test [6] (setting [7]); 98% (active) in test [6] (setting [8]); 95.5% (active) in test [6] (at 50.0 µM).
In the case of `C[n+]1c(-c2ccc(/C=N\NC(=O)c3ccc(C(=O)N/N=C/c4ccc(-c5cn6ccsc6[n+]5C)cc4)cc3)cc2)cn2ccsc21`, the growth inhibition in test [1] (setting [7]) is 65%; in test [1] (setting [8]) it was 98% (active); in test [1] (at 50.0 µM), 90.6% (active); in test [2] (setting [7]), 81% (active); in test [2] (setting [8]) it was 98% (active); in test [2] (at 50.0 µM), 86.7% (active). In addition, the growth inhibition was 72% (active) in test [3] (setting [7]); 98% (active) in test [3] (setting [8]); 84.5% (active) in test [3] (at 50.0 µM); 27% in test [4] (setting [7]); 98% (active) in test [4] (setting [8]); 86.7% (active) in test [4] (at 50.0 µM). The growth inhibition was 86% (active) in test [5] (setting [7]); 98% (active) in test [5] (setting [8]); 83.8% (active) in test [5] (at 50.0 µM); 88% (active) in test [6] (setting [7]); 97% (active) in test [6] (setting [8]); 91.5% (active) in test [6] (at 50.0 µM).
On to `O=S1(=O)c2ccccc2C(O)(c2ccccc2)c2cc3ccccc3n21` (stereo not given), for which the growth inhibition in test [1] (setting [7]) was 9%; in test [1] (setting [8]), 95% (active); in test [1] (at 50.0 µM), 95.8% (active); in test [2] (setting [7]), 9%; in test [2] (setting [8]), 96% (active); in test [2] (at 50.0 µM), 95.5% (active). Moreover, the growth inhibition in test [3] (setting [7]) is 12%; in test [3] (setting [8]), 97% (active); in test [3] (at 50.0 µM), 94.2% (active); in test [4] (setting [7]) it was 9%; in test [4] (setting [8]), 95% (active); in test [4] (at 50.0 µM), 94.9% (active). The growth inhibition in test [5] (setting [7]) is 5%; in test [5] (setting [8]) it was 96% (active); in test [5] (at 50.0 µM) it was 94.3% (active); in test [6] (setting [7]), 8%; in test [6] (setting [8]), 95% (active); in test [6] (at 50.0 µM), 95.5% (active).
For the compound `COc1ccc(C2C3CCCC(C3=O)C(c3ccc(OC)cc3)N2N=O)cc1` (stereo not given), the growth inhibition in test [1] (setting [7]) was 0%; in test [1] (setting [8]), 68%; in test [1] (at 50.0 µM), 84% (active); in test [2] (setting [7]) it was 11%; in test [2] (setting [8]), 64%; in test [2] (at 50.0 µM), 86.9% (active). The growth inhibition in test [3] (setting [7]) is -4%; in test [3] (setting [8]), 77% (active); in test [3] (at 50.0 µM), 59.5%; in test [4] (setting [7]), -6%; in test [4] (setting [8]), 71% (active); in test [4] (at 50.0 µM), 88.8% (active). Also, the growth inhibition in test [5] (setting [7]) is -2%; in test [5] (setting [8]), 72% (active); in test [5] (at 50.0 µM) it was 85.2% (active); in test [6] (setting [7]), -3%; in test [6] (setting [8]) it was 77% (active); in test [6] (at 50.0 µM), 96.5% (active).
